Assay results reported in PubChem BioAssay (NCI).
The panel holds about 83,000 compounds, 20% with a hit somewhere; the sample as a whole holds those more often.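 Single-concentration screen, 48 h exposure, 96-well plates. Endpoint: percent growth. Below 10 = active.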 Active and inactive are the calls of the source.

Experiments:
Test in all cases: NCI-60 one-dose screen, 48 h (100 = growth as untreated, 0 = no growth, -100 = all killed)
NCI-H322M lung = details: 10 µM unless noted
HOP-62 NSCLC = details: 10 µM unless noted
A549/ATCC NSCLC = details: 10 µM unless noted
K-562 leukemia = details: 10 µM unless noted
SNB-19 CNS = details: 10 µM unless noted
LOX IMVI melanoma = details: 10 µM unless noted
SK-MEL-28 melanoma = details: 10 µM unless noted
EKVX NSCLC = details: 10 µM unless noted
SN12C renal = details: 10 µM unless noted
CAKI-1 renal = details: 10 µM unless noted
CCRF-CEM leukemia = details: 10 µM unless noted
SR leukemia = details: 10 µM
OVCAR-4 ovarian = details: 10 µM unless noted
IGROV1 ovarian = details: 10 µM
BT-549 breast = details: 10 µM
RPMI-8226 leukemia = details: 10 µM unless noted
HS 578T breast = details: 10 µM unless noted
NCI-H522 lung = details: 10 µM unless noted
HOP-92 NSCLC = details: 10 µM unless noted

Compound | growth (NCI-H322M lung) | growth (HOP-62 NSCLC) | growth (A549/ATCC NSCLC) | growth (K-562 leukemia) | growth (SNB-19 CNS) | growth (LOX IMVI melanoma) | growth (SK-MEL-28 melanoma) | growth (EKVX NSCLC) | growth (SN12C renal) | growth (CAKI-1 renal) | growth (CCRF-CEM leukemia) | growth (SR leukemia) | growth (OVCAR-4 ovarian) | growth (IGROV1 ovarian) | growth (BT-549 breast) | growth (RPMI-8226 leukemia) | growth (HS 578T breast) | growth (NCI-H522 lung) | growth (HOP-92 NSCLC)
COc1ccc(-c2ccc(OC)c(OC)c2OC)cc1 | 36% (inactive) | 26.9% (inactive) | 38.2% (inactive) | 10.1% (inactive) | 38.9% (inactive) | 16.5% (inactive) | 49.6% (inactive) | 52.4% (inactive) | 42.3% (inactive) | 15.1% (inactive) | 10.1% (inactive) | 16.9% (inactive) | 70.6% (inactive) | 37.1% (inactive) | 20.2% (inactive) | – | – | – | –
CC1(C)N=C(N)N=C(N)N1c1ccc(CCCCc2ccc(S(=O)(=O)F)cc2)cc1 | 31.2% (inactive) | 31.9% (inactive) | 14% (inactive) | 19.7% (inactive) | 42% (inactive) | 15.2% (inactive) | 47.7% (inactive) | – | 26.8% (inactive) | 40.8% (inactive) | 23.4% (inactive) | 38% (inactive) | 86.1% (inactive) | 30.2% (inactive) | 48.7% (inactive) | 15.4% (inactive) | – | – | –
Oc1ccc(O)c2c1C1(Cl)C(Cl)=C(Cl)C2(Cl)C1(Cl)Cl | 33.1% (inactive) | 47.4% (inactive) | 46.1% (inactive) | 27.5% (inactive) | 64.9% (inactive) | 43.1% (inactive) | 67.9% (inactive) | 34.3% (inactive) | 56.4% (inactive) | 34.6% (inactive) | 56.9% (inactive) | 34.9% (inactive) | 54.1% (inactive) | 38.3% (inactive) | 29.2% (inactive) | – | 55.6% (inactive) | – | –
Nc1ccc([N+](=O)[O-])c2c1Oc1ccccc1O2 | 93.9% (inactive) | 90.9% (inactive) | 93.8% (inactive) | 113% (inactive) | 80.8% (inactive) | 103% (inactive) | 116% (inactive) | 91.9% (inactive) | 98% (inactive) | 58.3% (inactive) | 91.2% (inactive) | – | – | 28% (inactive) | – | – | 100% (inactive) | – | –
CC(C)[C@]12O[C@H]1[C@@H]1O[C@]13[C@]1(O[C@H]1C[C@H]1C4=C(CC[C@@]13C)C(=O)OC4)[C@@H]2OC(=O)OC(C)(C)C | 3.68% (active) | 16.6% (inactive) | 16.7% (inactive) | – | 16.5% (inactive) | – | -1.69% (active) | -22.4% (active) | – | -49.8% (active) | – | – | 29.3% (inactive) | -5.58% (active) | – | – | -6.44% (active) | -34.3% (active) | –
O=S(=O)(Cl)c1ccccc1 (tested in a mixture with another compound) | 102% (inactive) | 92.9% (inactive) | 102% (inactive) | – | 100% (inactive) | 98.8% (inactive) | 103% (inactive) | – | 102% (inactive) | 109% (inactive) | 114% (inactive) | 104% (inactive) | – | 109% (inactive) | 99.5% (inactive) | 96.6% (inactive) | 102% (inactive) | 89.1% (inactive) | –
Cc1cc(CCl)c(C)cc1CCl | 15% (inactive) | 15.3% (inactive) | 55% (inactive) | 63.8% (inactive) | 51% (inactive) | 28% (inactive) | – | 106% (inactive) | – | 5.81% (active) | – | 11.9% (inactive) | 83.4% (inactive) | 26.4% (inactive) | 68.8% (inactive) | 26.4% (inactive) | 81.7% (inactive) | 55.5% (inactive) | –
OB([O][Hg][c]1ccccc1)[O][Hg][c]1ccccc1 | -22.4% (active) | -90.3% (active) | 24% (inactive) | -32.5% (active) | 5.87% (active) | -29.2% (active) | -83.2% (active) | – | -99.6% (active) | -92.4% (active) | – | -15.2% (active) | 7.38% (active) | -54.3% (active) | -91.5% (active) | -44.4% (active) | -5.59% (active) | – | –
O=[N+]([O-])c1ccc(F)c([N+](=O)[O-])c1F | 91.7% (inactive) | 106% (inactive) | 96% (inactive) | 11.1% (inactive) | 115% (inactive) | 102% (inactive) | 116% (inactive) | 100% (inactive) | 103% (inactive) | 103% (inactive) | 61.7% (inactive) | 8.94% (active) | – | 105% (inactive) | – | 93.5% (inactive) | 103% (inactive) | 95.3% (inactive) | –
CCCCCCCCCCCCOc1ccc(C(=O)Oc2ccc(CSP3(=O)OCC4OC(n5cnc6c(N)ncnc65)C(F)C4OP(=O)(O)OCC4OC(n5ccc(=O)[nH]c5=O)C(F)C4O3)cc2)cc1 (stereo unspecified) | 79% (inactive) | 115% (inactive) | 98.3% (inactive) | 52.1% (inactive) | 101% (inactive) | 85.9% (inactive) | 121% (inactive) | 107% (inactive) | – | – | 68.3% (inactive) | 25.1% (inactive) | 54.2% (inactive) | 97% (inactive) | 81.6% (inactive) | 72.2% (inactive) | 117% (inactive) | 69.4% (inactive) | –
C=CC(=O)NC(O)C(Cl)(Cl)Cl (stereo unspecified) | 85% (inactive) | 104% (inactive) | 103% (inactive) | 97.1% (inactive) | 105% (inactive) | – | 103% (inactive) | – | 109% (inactive) | 93.5% (inactive) | – | 90.8% (inactive) | 122% (inactive) | 98.1% (inactive) | – | 102% (inactive) | 120% (inactive) | – | –
C[As](=O)(O)c1ccc(C(=O)O)cc1 | 115% (inactive) | 108% (inactive) | 106% (inactive) | 122% (inactive) | 106% (inactive) | 115% (inactive) | 106% (inactive) | – | 107% (inactive) | 120% (inactive) | – | 118% (inactive) | 113% (inactive) | 120% (inactive) | 117% (inactive) | 101% (inactive) | 113% (inactive) | – | –
O=C(O)CC(Br)C(=O)CBr (stereo unspecified) | 100% (inactive) | 105% (inactive) | 99.9% (inactive) | 105% (inactive) | 104% (inactive) | 86.6% (inactive) | 102% (inactive) | – | 107% (inactive) | 95.8% (inactive) | – | 113% (inactive) | 97.2% (inactive) | – | 98.2% (inactive) | 103% (inactive) | 104% (inactive) | – | –
O=C1NC(=O)C(O)(C2(O)C(=O)NC(=O)NC2=O)C(=O)N1 | 132% (inactive) | 97.6% (inactive) | – | 87.9% (inactive) | 96.1% (inactive) | 91.9% (inactive) | 109% (inactive) | 110% (inactive) | 92.3% (inactive) | 104% (inactive) | 70.1% (inactive) | 95.1% (inactive) | 108% (inactive) | – | – | 75.6% (inactive) | 99% (inactive) | 94.3% (inactive) | –
Cc1cc(NC(=O)CCc2ccc(N3C(N)=NC(N)=NC3(C)C)cc2)ccc1S(=O)(=O)F | 29.7% (inactive) | 28.7% (inactive) | – | 22.8% (inactive) | 45% (inactive) | 18.1% (inactive) | 53.9% (inactive) | 58.8% (inactive) | 32.8% (inactive) | 34.2% (inactive) | -13% (active) | -23.7% (active) | 62.1% (inactive) | – | – | -24.6% (active) | 74.7% (inactive) | -17.2% (active) | –
NC(Cc1ccc(O)cc1)C(=O)N/N=C/c1ccc(N(CCCl)CCCl)cc1 (stereo unspecified) | 102% (inactive) | 95.4% (inactive) | 52.3% (inactive) | 41.3% (inactive) | 92.5% (inactive) | 44.4% (inactive) | 108% (inactive) | 92.7% (inactive) | 46.4% (inactive) | 25.9% (inactive) | 27.9% (inactive) | – | 90.6% (inactive) | 63.4% (inactive) | – | – | 91.9% (inactive) | – | –
CC1CC=CCC12C(=O)NC(=S)NC2=O (stereo unspecified) | 118% (inactive) | – | 91.2% (inactive) | 94.2% (inactive) | 109% (inactive) | – | 101% (inactive) | 95.9% (inactive) | 99.8% (inactive) | 96.6% (inactive) | 82.6% (inactive) | – | – | 117% (inactive) | 110% (inactive) | – | 102% (inactive) | 101% (inactive) | –
O=C(CF)N(O)c1ccc(/C=C/c2ccccc2)cc1 | 71.4% (inactive) | – | 36.4% (inactive) | 45.4% (inactive) | 54.3% (inactive) | 39.8% (inactive) | 99.9% (inactive) | 98.5% (inactive) | 26.6% (inactive) | 11.9% (inactive) | – | – | 70.8% (inactive) | 40.8% (inactive) | 44.9% (inactive) | – | 99% (inactive) | 60.6% (inactive) | –
C[CH2][Pb]([CH2]C)([CH2]C)[O]C(=O)c1ccc(N)cc1 | 79.6% (inactive) | 89.3% (inactive) | – | 38.6% (inactive) | – | 68.5% (inactive) | 58.8% (inactive) | – | 77.2% (inactive) | 65.5% (inactive) | – | – | 57% (inactive) | – | 56.9% (inactive) | 59.1% (inactive) | – | – | –
O=C(/C=C/c1ccccc1)N[C@@H](CO)Cc1cnc[nH]1 | 101% (inactive) | – | – | 107% (inactive) | 103% (inactive) | 97.2% (inactive) | 99.4% (inactive) | – | 105% (inactive) | 100% (inactive) | – | – | 96.8% (inactive) | 92.9% (inactive) | 103% (inactive) | 98% (inactive) | 116% (inactive) | – | 100% (inactive)
[N-]=[N+]=NC(C(=O)O)c1ccccc1 (stereo unspecified) | 101% (inactive) | – | 95.2% (inactive) | 94.3% (inactive) | 100% (inactive) | – | 105% (inactive) | 99.7% (inactive) | 119% (inactive) | 91.8% (inactive) | – | 83.9% (inactive) | – | 98% (inactive) | 114% (inactive) | – | 113% (inactive) | 87.3% (inactive) | –
